Wee1 degr inh: Wee1 degradation inhibitors, primary screen, cell-based, HeLa, Wee1K328M-luciferase, luminescence; Wee1-like protein kinase (Homo sapiens), P30291; HeLa Luc-Wee1K328M stability; 100% = proteasome inhibitor MG132 effect; reporter increase, % at 5 µM; 220,000 tested, 1.2% active; AID 1321, 2008;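 active means activation above the mean of all tested compounds plus 3 SD, set per screening run, cut at about 8.8% in these data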;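 further: cells exposed to compound for 20 h before luminescence read; 0% = DMSO alone and 100% = MG132 at 30 µM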
DAX1 inh-1: DAX1 (NR0B1) inhibitors, primary screen, cell-based, HEK293, Gal4-DAX1, luciferase luminescence; HEK293 Gal4-DAX1 luciferase reporter; inhibition, % at 6.75 µM; 340,000 tested, 0.99% active; AID 504766, 2011;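 active means inhibition above the mean over all tested compounds plus 3 SD, cut at about 4.2% in these data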;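 further: 0% = DAX1-transfected cells with DMSO and 100% = empty-vector control cells with DMSO; inhibition shows as a rise in luminescence from relieved DAX1 repression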
Target sequence (P51843 207-470 limits assumed): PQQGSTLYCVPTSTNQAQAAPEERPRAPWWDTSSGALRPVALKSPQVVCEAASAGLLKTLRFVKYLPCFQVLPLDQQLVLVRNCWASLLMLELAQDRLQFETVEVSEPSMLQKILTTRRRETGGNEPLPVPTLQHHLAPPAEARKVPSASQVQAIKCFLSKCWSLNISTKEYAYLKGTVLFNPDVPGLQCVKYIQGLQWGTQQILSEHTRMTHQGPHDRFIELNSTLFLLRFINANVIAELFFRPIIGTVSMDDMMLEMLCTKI
hcDAF-12 act: H. contortus DAF-12 nuclear receptor activators, primary screen, cell-based, luminescence, HEK293, lit1-tk-luc reporter | 370,000 tested, 1.4% active | AID 652067, 2013 | activation, % at 6.8 µM | HEK293 hcDAF-12 lit1-tk-luc reporter; 0% DMSO, 100% Δ7-dafachronic acid;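 active means activation above the mean of all tested compounds plus 3 SD, cut at about 5.5% in these data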;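 further: 100% = response to 3 µM Δ7-dafachronic acid high control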
ssDAF12 agonist: S. stercoralis DAF-12 nuclear receptor activators, primary screen, cell-based, luminescence, HEK293, GRIP1 co-expression, lit1-tk-luc; Nuclear hormone receptor DAF-12 (Strongyloides stercoralis); HEK293 ssDAF-12/GRIP1 lit1-tk-luc reporter; % of 3 µM dafachronic acid response; activation, % at 6.8 µM; 370,000 tested, 1% active; AID 652126, 2013;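 active means activation above the mean over all tested compounds plus 3 SD, cut at about 0.9% in these data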;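 further: 0% = DMSO-only wells and 100% = 3 µM delta7-dafachronic acid wells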
DAX1 inh-2: DAX1 (NR0B1) inhibitors on StAR promoter, primary screen, cell-based, luminescence, SF-1 (NR5A1), full-length DAX-1 | inhibition, % at 6.8 µM | AID 652010, 2013 | HEK293T StAR-luciferase reporter, SF-1/DAX-1 repression relief | 370,000 tested, 1.1% active;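 active means inhibition above the mean over all tested compounds plus 3 SD, cut at about 3.6% in these data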;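 further: 0% = DAX-1 cells with DMSO and 100% = cells lacking DAX-1 with DMSO; higher inhibition means more luminescence from relief of DAX-1 repression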
hgDAF-12 ag: H. glycines DAF-12 receptor agonists, primary screen, cell-based, luminescence, HEK293, GAL4 fusion, UAS-luciferase. Nuclear hormone receptor DAF-12 (Heterodera glycines), GAL4 fusion. HEK293 GAL4-hgDAF12 UAS-luciferase reporter, agonist luminescence; normalized to butyrate control. activation, % at 6.8 µM. 370,000 tested, 1.8% active. AID 687014, 2013;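 active means activation above a cutoff set at the mean of all screened compounds plus 3 SD, cut at about 10% in these data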;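 further: 0% = DMSO wells and 100% = sodium butyrate wells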
* marks the source's active call; other numbers are inactive results. Compounds with a hit are over-represented: about 4.6% of the library has one in this group of screens.

For O=C(NCc1ccccc1)C(c1ccc(-c2ccccc2)cc1)n1c(=O)c(-c2ccco2)nc2ccccc21 (centres undefined) the results were hcDAF-12 act 2, ssDAF12 agonist 1.3*, DAX1 inh-2 0 and hgDAF-12 ag 2.
`Cc1ccc(-c2nnn(CC(=O)N(CC(=O)NC3CCCCC3)c3ccccc3F)n2)o1` gave DAX1 inh-1 4.2*, hcDAF-12 act -1, ssDAF12 agonist -2, DAX1 inh-2 0 and hgDAF-12 ag -1.
COc1ccc(-n2c(SCC(=O)Nc3ccc(S(=O)(=O)Nc4cc(C)nc(C)n4)cc3)nnc2-c2ccco2)cc1 was read as hcDAF-12 act -1, ssDAF12 agonist -1, DAX1 inh-2 1 and hgDAF-12 ag -1.
Screening CCN1CCN(P2(=O)C=C(c3ccccc3)OC(c3ccccc3)=C2)CC1 returned Wee1 degr inh 0, DAX1 inh-1 0, hcDAF-12 act 0, ssDAF12 agonist -1, DAX1 inh-2 0 and hgDAF-12 ag 0.
For CCOc1ccc(/C=N/n2c(-c3ccccc3)n[nH]c2=S)cc1 the results were DAX1 inh-1 5.8*, hcDAF-12 act -2, ssDAF12 agonist -1, DAX1 inh-2 0 and hgDAF-12 ag 0.
Screening COc1ccc(CN2C(=O)[C@@](O)(c3cccn3C)c3cc(Br)ccc32)cc1 returned hcDAF-12 act -3, ssDAF12 agonist 0, DAX1 inh-2 -2 and hgDAF-12 ag -3.
For COc1cc2c3c(c1OC)C1(C=CC(=NO)C=C1)CC3N(C(C)=O)CC2 (centres undefined) the results were Wee1 degr inh 10*, DAX1 inh-1 -1, hcDAF-12 act 0, ssDAF12 agonist -1, DAX1 inh-2 0 and hgDAF-12 ag -1.
OC(COc1ccccc1)Cn1c2ccccc2c2ccccc21 (centres undefined) was read as Wee1 degr inh 0, DAX1 inh-1 -1, hcDAF-12 act -1, ssDAF12 agonist -1, DAX1 inh-2 1 and hgDAF-12 ag 2.
`COCCNc1nc2cc(-c3cccc(C(F)(F)F)c3)sc2c(=O)n1C` gave hcDAF-12 act 0, ssDAF12 agonist -1, DAX1 inh-2 0 and hgDAF-12 ag -1.
`COc1ccc(C(=O)C(=NN)c2ccccc2)cc1` gave DAX1 inh-1 1, hcDAF-12 act 0, ssDAF12 agonist 0, DAX1 inh-2 3 and hgDAF-12 ag 12*.
`Cc1ccc([N+](=O)[O-])c2c1C(N1CC(C)OC(C)C1)C(C)(C)O2` (centres undefined) gave Wee1 degr inh 3, DAX1 inh-1 3, hcDAF-12 act -2, ssDAF12 agonist 15*, DAX1 inh-2 0 and hgDAF-12 ag -2.
`COCOc1cccc(CN2CCC2(C)C(=O)Nc2ccc(OC)c(OC)c2)c1` (centres undefined) gave hcDAF-12 act -2, ssDAF12 agonist -2, DAX1 inh-2 0 and hgDAF-12 ag -7.
Cc1c(C#N)c(O)n(CCO)c(=O)c1N=Nc1ccccc1 was read as Wee1 degr inh -1, DAX1 inh-1 4.4*, hcDAF-12 act -1, ssDAF12 agonist -2, DAX1 inh-2 -1 and hgDAF-12 ag -4.
For O=C(N/N=C/C(Br)=C/c1ccccc1)c1ccccc1[N+](=O)[O-] the results were DAX1 inh-1 0, hcDAF-12 act -2, ssDAF12 agonist -1, DAX1 inh-2 0 and hgDAF-12 ag 2.
Cc1nc2cc(NC(=O)N3CCCCC3)ccc2n1C was read as Wee1 degr inh 3, DAX1 inh-1 1, hcDAF-12 act 1, ssDAF12 agonist -1, DAX1 inh-2 1 and hgDAF-12 ag 1.
`CCCS(=O)(=O)NC(=O)C1(C)CCCN(C(=O)c2ccc3ccccc3c2)C1` (centres undefined) gave hcDAF-12 act -1, ssDAF12 agonist -1, DAX1 inh-2 1 and hgDAF-12 ag 0.
For O=c1ccc(N=Nc2ccccc2)ccc1O the results were Wee1 degr inh 7, DAX1 inh-1 0, hcDAF-12 act 4, ssDAF12 agonist 0, DAX1 inh-2 0 and hgDAF-12 ag 4.
CCOc1ccc(CC(=O)C2C(=O)CC(C)(C)CC2=O)cc1OCC was read as Wee1 degr inh 1, DAX1 inh-1 4.4*, hcDAF-12 act 0, ssDAF12 agonist 0, DAX1 inh-2 1 and hgDAF-12 ag -1.
Screening O=C(NCc1cccs1)C1CCCN(S(=O)(=O)c2ccccc2)C1 (centres undefined) returned hcDAF-12 act -2, ssDAF12 agonist -1, DAX1 inh-2 0 and hgDAF-12 ag -4.
For Cc1ccc(C2=CSC3=NCCN23)cc1 the results were DAX1 inh-1 1, hcDAF-12 act 0, ssDAF12 agonist 1.9*, DAX1 inh-2 0 and hgDAF-12 ag 0.
For CCn1c(SCC(=O)Nc2ccc(C(C)=O)cc2)nc2c([nH]c3ccccc32)c1=O the results were DAX1 inh-1 0, hcDAF-12 act 5.8*, ssDAF12 agonist 0, DAX1 inh-2 1 and hgDAF-12 ag 4.
Screening CN(C)C(=O)C1(c2ccccc2)CCN(S(=O)(=O)c2ccccc2)CC1 returned Wee1 degr inh -1, DAX1 inh-1 1, hcDAF-12 act 0, ssDAF12 agonist -1, DAX1 inh-2 0 and hgDAF-12 ag 2.
CCNc1nc(-c2ccc(Cl)cc2)cs1 was read as Wee1 degr inh 4, DAX1 inh-1 1, hcDAF-12 act 2, ssDAF12 agonist 0, DAX1 inh-2 1 and hgDAF-12 ag 12*.
Screening CCOCCCNC(=O)c1c(N)n(-c2ccc3c(c2)OCO3)c2nc3ccccc3nc12 returned Wee1 degr inh 9.4*, DAX1 inh-1 0, hcDAF-12 act -1, ssDAF12 agonist -1, DAX1 inh-2 0 and hgDAF-12 ag 3.
Screening COc1ccc(OC(=O)Nc2ccccc2)cc1 returned Wee1 degr inh 0, DAX1 inh-1 1, hcDAF-12 act 3, ssDAF12 agonist 0, DAX1 inh-2 3.9* and hgDAF-12 ag 6.

High-throughput results (PubChem)
